Reference: the supplement of paper PMC6555819

Experiments:
Assay in all cases: PBM binding z-score (relative to random genomic background probes); higher = stronger binding; sequences stand for … in GC…GCGATTGACAGCGTAGAATGAAGG
[1] = test system: PPARg:RXRa DBDmut IVT, anti-RXR (DBD mutation: RXRa K156A/R161A, NR concentration 270 nM, RXRa partner concentration 90 nM)
Procedure, shortened: (§1)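 On custom Agilent 4×180K arrays, double-stranded probes with 34-nt variable regions carried direct-repeat seeds, single-nucleotide variants, half-site ablations or random human genomic background. Ligand-free nuclear receptor dimers were applied for 1 h, and binding was read with antibodies against each partner (one per run). Binding z-scores come from regression-normalized fluorescence, with the random background probes as reference.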

[2] = test system: PPARg:RXRa IVT, anti-PPARg (NR concentration 270 nM, RXRa partner concentration 90 nM)
Procedure, shortened: as §1

[3] = test system: PPARg DBDmut:RXRa IVT, anti-PPARg (DBD mutation: PPARg1 K132A/R137A, NR concentration 270 nM, RXRa partner concentration 90 nM)
Procedure, shortened: as §1

[4] = test system: PPARg DBDmut IVT, anti-PPARg (DBD mutation: PPARg1 K132A/R137A, NR concentration 270 nM)
Procedure, shortened: as §1

[5] = test system: PPARg homodimer (NR concentration 180 nM)
Procedure, shortened: as §1

[6] = test system: PXR:RXRa (NR concentration 270 nM, RXRa partner concentration 90 nM)
Procedure, shortened: as §1

[7] = test system: PXR homodimer (NR concentration 270 nM)
Procedure, shortened: as §1

[8] = test system: RARa:RXR (NR concentration 270 nM, RXRa partner concentration 90 nM)
Procedure, shortened: as §1

[9] = test system: RARa homodimer (NR concentration 270 nM)
Procedure, shortened: as §1

[10] = test system: RARb:RXRa (NR concentration 270 nM, RXRa partner concentration 90 nM)
Procedure, shortened: as §1

[11] = test system: RARb homodimer (NR concentration 270 nM)
Procedure, shortened: as §1

[12] = test system: RARg:RXRa (NR concentration 270 nM, RXRa partner concentration 90 nM)
Procedure, shortened: as §1

[13] = test system: RARg homodimer (NR concentration 270 nM)
Procedure, shortened: as §1

[14] = test system: RXRa DBDmut IVT, anti-RXR (DBD mutation: RXRa K156A/R161A, NR concentration 90 nM)
Procedure, shortened: as §1

[15] = test system: RXRa homodimer (NR concentration 180 nM)
Procedure, shortened: as §1

[16] = test system: THRa:RXRa (NR concentration 90 nM, RXRa partner concentration 90 nM)
Procedure, shortened: as §1

[17] = test system: THRa homodimer (NR concentration 90 nM)
Procedure, shortened: as §1

[18] = test system: VDR:RXRa (NR concentration 270 nM, RXRa partner concentration 90 nM)
Procedure, shortened: as §1

[19] = test system: VDR homodimer (NR concentration 270 nM)
Procedure, shortened: as §1

Sequence | PBM binding z-score [1] | PBM binding z-score [2] | PBM binding z-score [3] | PBM binding z-score [4] | PBM binding z-score [5] | PBM binding z-score [6] | PBM binding z-score [7] | PBM binding z-score [8] | PBM binding z-score [9] | PBM binding z-score [10] | PBM binding z-score [11] | PBM binding z-score [12] | PBM binding z-score [13] | PBM binding z-score [14] | PBM binding z-score [15] | PBM binding z-score [16] | PBM binding z-score [17] | PBM binding z-score [18] | PBM binding z-score [19]
CTAACTAGGTCACCGGAAGGTCAAAGTCCGCATG | 8.81 | 9.32 | 3.69 | 4.14 | 5.86 | 6.02 | 2.05 | 7.24 | 1.84 | 5.55 | 5.66 | 8.24 | 7.39 | 2.16 | 6.18 | 4.48 | 2.98 | 6.08 | 2.9
TCTAGTTGGTCAAAGGTCAAACACTCGAAATGCG | 3.57 | 6.13 | 0.582 | 1.1 | 5.11 | 6.28 | 2.64 | 7.64 | 2.96 | 5.23 | 5.02 | 7.43 | 6.41 | 2.11 | 8.23 | 4.04 | 1.45 | 5.41 | 3.12
CGTCCAAGGTCCATGCTAGGTCAGTGAAAGCATT | 0.0985 | 0.351 | -0.956 | -1 | 0.21 | 0.422 | -0.0884 | 1.35 | -0.265 | 1.7 | 2.62 | 1.41 | 1.22 | 1.41 | 0.238 | 2.73 | 0.766 | 0.731 | 1.07
AGAGTGAGGTTACCAAAGATCAGGGAAACGCTTG | 1.07 | 1.49 | -0.228 | -0.0667 | 0.744 | 1.7 | 0.558 | 1.97 | 0.667 | 2.48 | 1.61 | 2.25 | 1.78 | 0.473 | 2.81 | 2.84 | 1.16 | 1.64 | 0.671
ACTAGGAGGACAAAGGTCAGAGCTACGCCAGTGA | 2.03 | 4.63 | 0.268 | -0.394 | 4.52 | 3.9 | 0.46 | 5.08 | 2.86 | 4.54 | 4.5 | 6.01 | 5.64 | 0.898 | 5.85 | 3.37 | 0.874 | 3.45 | 0.936
TCTACTTGGTCACGGAGGTCACACACGACGGGTA | 3.04 | 4.21 | 1.37 | 1.65 | 3.86 | 4.67 | 2.05 | 4.97 | 2.04 | 3.89 | 4.43 | 5.15 | 5.47 | 1.33 | 5.3 | 3.6 | 3.15 | 5.85 | 3.56
CATACAGGGTCATCTAGGCCAGAGTAGGGACGGC | 1.89 | 3.92 | 1.57 | 0.152 | 1.63 | 3.65 | 0.88 | 4.05 | 0.656 | 4.3 | 3.37 | 5.16 | 4.85 | 3.17 | 5.72 | 3.6 | 1.37 | 5.26 | 3.3
CCGACTTGGGCAAAGGTTACCATACTCAGTACGA | 0.755 | 2.56 | -0.26 | -0.659 | 0.915 | 1.45 | 0.0117 | 2.35 | -0.0307 | 1.92 | 1.87 | 2.04 | 1.01 | 0.535 | 2.45 | 1.39 | -0.0972 | 0.927 | 0.0256
CGTCCAAGGTCAGCAGGTCAGAGAAAGCGACGTG | 3.52 | 3.72 | 0.0227 | -0.591 | 6.44 | 4.02 | 0.651 | 5.74 | 2.67 | 5.39 | 4.32 | 6.59 | 6.67 | 2.55 | 5.72 | 3.92 | 2.42 | 3.98 | 1.83
CGAACTATGTCAAGGACAGTGAATCTCCGCACGC | 3.57 | 2.11 | -0.346 | 0.361 | 0.224 | -0.112 | 0.37 | 0.29 | 0.0991 | 0.88 | 0.507 | 0.587 | 0.808 | 0.328 | 0.197 | 1.76 | 1.21 | -0.248 | -0.0899
CCTAGTAGGTTATGGGGCATTCAGGCAACGGTGA | 4.52 | 5.34 | 0.403 | -0.728 | 1.28 | 0.0613 | 0.02 | 0.431 | 0.456 | 1.13 | 0.8 | 0.878 | 0.852 | -0.581 | 0.835 | 0.719 | 0.289 | 0.233 | 0.0809
CGTCCAAGGTCAGAGAGGTCAGTGACTGCCGAGT | 3.1 | 3.54 | -0.0571 | -1.2 | 5.16 | 6.06 | 11.3 | 5.75 | 2.55 | 5.28 | 5.15 | 6.31 | 6.93 | 3.54 | 5.25 | 4.26 | 2.58 | 7.27 | 5.42
CAAACTAGGTCAAAGGTCAAGGTCGAGCCAACCA | 9.03 | 9.29 | 6.79 | 5.8 | 7.67 | 7.26 | 1.52 | 8.89 | 3.88 | 5.76 | 5.8 | 8.92 | 7.7 | 3.18 | 9.96 | 4.92 | 2.98 | 6.86 | 3.42
AAATGTAGGTTAAGGGTCATTCAGGTTGGTTCGC | 8.02 | 8.07 | 2.18 | 2.05 | 3.58 | 5.32 | 2.61 | 5.42 | 2.02 | 3.7 | 3.78 | 4.73 | 3.54 | 2.32 | 5.91 | 3.57 | 1.64 | 5.82 | 4.26
TAGCCTAGGTCATGCGGGTCAGTATAGTGTCGGC | 2.38 | 3.65 | 0.284 | -0.506 | 1.03 | 3.67 | 1.56 | 3.45 | -0.237 | 4.05 | 4.27 | 4.91 | 4.9 | 1.07 | 4.2 | 3.75 | 1.35 | 5.81 | 2.26
